# Screens from PubChem.
# hNpr1 antagonist: human Npr1 receptor antagonism. P16066. HEK293 hNpr1 GloSensor cGMP, ANP-stimulated luminescence. Potency, µM (titrated, usually from 46.3 µM), for the others: top-dose activity change, negative = inhibition, most hits filed as inhibitors. hit rate 1.6% among 76,000. AID 1347048; calls by dose curve; note: nearly all actives have a fitted effect of over 60% in size
#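 HEK293 cells stably expressing human Npr1 and cGMP GloSensor pGS-40F, loaded 2 h with 2% GloSensor reagent, given compound 30 min at room temperature. Luminescence read before and 20 min after 0.1 nM hNppA.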
# 3T3 cytotox: kills NIH 3T3 cells; hit rate 4.3% among 94,000; Potency, µM (series often up to 96.7 µM), for the others: at the highest dose activity change, negative = cytotoxicity, usual class: inhibitors; NIH 3T3 viability, CellTiter-Glo ATP luminescence, 48-72 h; note: nearly all actives have a fitted effect of over 55% in size
#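 Mouse fibroblast NIH 3T3 cells, 400 per well, received compound via pintool and were incubated for 48 or 72 hr prior to CellTiter-Glo ATP luminescence measurement.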
# Luciferase inh: Photinus pyralis luciferase inhibition. AID 1347043. P08659. Potency, µM (top dose mostly 115 µM), actives largely listed as inhibitors. purified P. pyralis luciferase, luminescence, biochemical. hit rate 2.5% among 76,000; note: nearly all actives have a fitted effect of over 65% in size
# Target sequence (P08659 whole entry, looked up): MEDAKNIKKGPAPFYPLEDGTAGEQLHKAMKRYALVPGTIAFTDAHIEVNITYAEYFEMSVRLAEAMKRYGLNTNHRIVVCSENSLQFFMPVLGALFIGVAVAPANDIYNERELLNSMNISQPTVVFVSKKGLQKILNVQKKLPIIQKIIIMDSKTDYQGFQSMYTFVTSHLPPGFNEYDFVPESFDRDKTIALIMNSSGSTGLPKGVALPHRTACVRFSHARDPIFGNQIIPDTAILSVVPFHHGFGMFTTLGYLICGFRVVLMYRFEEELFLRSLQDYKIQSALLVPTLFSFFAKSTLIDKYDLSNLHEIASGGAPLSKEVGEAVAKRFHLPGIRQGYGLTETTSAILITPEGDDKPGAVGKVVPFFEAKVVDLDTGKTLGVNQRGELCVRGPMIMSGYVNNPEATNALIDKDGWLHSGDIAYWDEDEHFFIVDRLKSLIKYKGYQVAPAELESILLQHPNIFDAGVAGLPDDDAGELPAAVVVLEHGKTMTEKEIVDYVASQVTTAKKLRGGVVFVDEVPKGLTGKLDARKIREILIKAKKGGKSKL
#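 Inhibitors were tested against purified firefly luciferase in a biochemical, low-substrate format (both substrates at 10uM) and luminescence measured with a CCD imager.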
# HEK cytotox: kills HEK 293 cells; HEK 293 viability, ATP luminescence (CellTiter-Glo), 48-72 h; Potency, µM (doses to about 115 µM), for inactives: at the top dose activity change, negative = cytotoxicity, most hits filed as inhibitors; hit rate 6.6% among 94,000; note: nearly all actives have a fitted effect of over 60% in size
#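 Viability of HEK 293 cells, plated at 250 cells/well, was judged by cellular ATP after compound treatment for 48 or 72 hr. Luminescence was imaged 10 min after CellTiter-Glo addition at room temperature.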
# Starred values were filed as active, the others as inactive; i = inactive; ? = inconclusive; · = not tested or not shown; [ ] = remark or other dose. Shown are actives, neighbours in structure and some others; about 11% of the full set was active somewhere. Unless noted, calls come from the whole dose curve; as a rule, active = well fitted curve in the direction sought with a large enough effect; inconclusive = small, poorly fitted or top-dose-only effect, or another doubt; inactive = no such curve, though single readings can be large; an effect the other way counts as inactive or inconclusive. % is set by controls: 0 for no effect and ±100 for the full control effect; potency is the fitted concentration of half-maximal effect.
SMILES,hNpr1 antagonist,3T3 cytotox,Luciferase inh,HEK cytotox
CC1(COc2cccnc2)COc2ccc(C(=O)NCC3CCOCC3)cc2N1 (stereo not drawn),-2%[70.6 µM],-29%[138 µM],i,?
CC(=O)Nc1ccccc1-c1c(C)nn2c1N(CCC(C)C)CCC2,-27%[70.6 µM],?,i,?
COCCNC(=O)c1cc(-c2ccc(OC)cc2)nc2c1c(C1CCCN1)nn2C (stereo not drawn),·,?,·,-25%
Cn1c(C(=O)N2CCNc3cnc(Nc4cccc(C(F)(F)F)c4)nc3C2)cc2ccccc21,-30%,40µM*,i,40µM*
C=CCCC(CN1CCCOCC1)Oc1ccc2cccc(OC)c2n1 (stereo not drawn),0%,?,i,?
CN1C[C@H](O)C[C@H]1c1nc(-c2ccc3c(c2)OCO3)no1,-14%[70.6 µM],-21%[230 µM],28µM*,-25%[230 µM]
Cc1noc(-c2ccc3c(c2)OCO3)c1C(=O)NCCC(c1ccccc1)c1ccccc1,-17%,?,i,22µM*
COC[C@@H]1CCCN1Cc1cn(Cc2ccccc2)nc1-c1cc2ccccc2o1,-10%,?,28µM*,?
COc1ccc2nc(C[C@@H]3C[C@@H](C(C)C)[C@H](CNC(=O)C4CCCCC4)C=C3C)[nH]c2c1,-29%[70.6 µM],56µM*,i,50µM*
C#CCNC(=O)C1CCCN1C(=O)c1cccc(-c2ccccn2)c1 (stereo not drawn),·,-21%[138 µM],·,-12%[172 µM]
Cc1nnc(-c2cc(-c3cccc(F)c3)ccn2)n1C1CCCCC1,-7%[70.6 µM],?,i,?
Cn1ccc2c(C(=O)NCCC(N)=O)nc(-c3cccc(C(F)(F)F)c3)cc21,3%[70.6 µM],?,i,89µM*
CCOc1cc(C(=O)NC2CCN(c3cc(-c4ccc(F)cc4)[nH]n3)C2)cc(OCC)c1OCC (stereo not drawn),1%,25µM*,i,35µM*
CC(C)C1c2nccn2CCCN1C(=O)CN1CCCC1=O (stereo not drawn),-2%,-12%,i,-5%
COCCNC(=O)C1CCCN(Cc2cccc(-c3ccsc3)c2)C1 (stereo not drawn),·,?,·,-27%
CN1CCN(Cc2ccc(Nc3ncc(-c4cncnc4)c4c3OCC4)cc2)CC1,-2%[70.6 µM],?,i,?
COCCn1c(=O)c2c(n1Cc1ccccc1)CN(Cc1ccc3c(c1)CCO3)CC2,1%[70.6 µM],?,i,0%[172 µM]
Cc1cc(C)cc(-c2ccc(CN3CCCC(NC(=O)C4CCCC4)C3)cc2)c1 (stereo not drawn),·,-19%,·,-16%
CN(C)C[C@@H]1CN(C)C[C@H]1NS(=O)(=O)c1cc(F)cc(F)c1,-4%,-10%,i,-17%
Cc1cn2nc(C(=O)N3CCC(NC(=O)c4ccccc4)CC3)cc2c(=O)[nH]1,-2%,-3%,i,-1%
CCN(C(=O)c1cc(-c2ccccc2C(F)(F)F)nc2c1cnn2C)c1ccccc1,·,?,·,25µM*
CN(C)c1nccnc1OC1CCN(C(=O)CCC(=O)c2ccc(F)cc2)C1 (stereo not drawn),-3%,-20%,?,?
Cc1cc(C(F)(F)F)nn1CC(=O)N1CCC(Cn2c(C)cnc2-c2ccccc2)CC1,·,-26%,·,-12%
C#CCNC(=O)CNC(=O)c1cccc(-c2ccc(C(F)(F)F)cc2)c1,·,-27%,·,?
COc1cccc(CC(=O)N2CCC(CC3CC3)(NS(C)(=O)=O)CC2)c1,·,-23%,·,0%
SMILES,hNpr1 antagonist,3T3 cytotox,Luciferase inh,HEK cytotox
CN1CCN(Cc2ccc(CC3CCN(C(=O)c4ccc5cc[nH]c5c4)CC3)cc2)CC1,·,32µM*,·,?
COc1ccc(-c2cn3c(n2)CO[C@@H](CNS(C)(=O)=O)C3)cc1,-1%[70.6 µM],-4%[138 µM],56µM*,-5%[172 µM]
CN(C)CCNC(=O)c1nc2nc(-c3ccccc3)c(-c3cccc(Cl)c3)cc2n1C,-20%[70.6 µM],10µM*,i,28µM*
Cc1cc(C)c(CNC(=O)c2nc(-c3cccc(O)c3)cc3c2ccn3C)c(=O)[nH]1,-3%[70.6 µM],25µM*,i,?
O=C1NC2(CCN(Cc3ccccc3C(F)(F)F)CC2)Oc2ccccc21,3%,?,i,40µM*
O=C(Cc1cccc(Cl)c1)NC1CN(c2ccnc3ccnn23)C1,·,?,·,-19%
CN1C[C@@H](F)[C@@H](OCc2nc3ccc(C(F)(F)F)cc3[nH]2)C1,-5%[70.6 µM],?,50µM*,-24%[172 µM]
Cc1csc(NC(=O)c2nc3c(o2)CCN(Cc2ccc(C#N)cc2)CC3)n1,?,?,22µM*,?
Cc1ccsc1CN1CCC(Oc2ccccc2-c2nc(-c3ccncc3)no2)C1 (stereo not drawn),-23%,32µM*,?,25µM*
Cn1cc(CN2CCNc3cc(-c4ccccc4)ncc3C2)cn1,3%[70.6 µM],-13%[138 µM],45µM*,?
O=C(C1CCCC1)N1CC2(CCCN2C2COC2)Cc2ccccc21 (stereo not drawn),·,-11%,·,-27%
COc1ccccc1NC(=O)CC1CCCN(c2cnn(C)c(=O)c2)C1 (stereo not drawn),-22%,-5%,i,8%
CCc1ncc(-c2c(-c3ccccc3)ncn2CCCOc2cccnc2)cn1,6%,0%,i,i
CCc1nc2c(c(-c3ccc(O)cc3)n1)CN(Cc1cccc3ccccc13)CC2,-21%,?,i,89µM*
CCN(CC)Cc1nc(C2(O)CCN(Cc3ccccc3C(F)(F)F)CC2)cs1,8%[70.6 µM],?,i,89µM*
Cc1nn(-c2ccc(C(F)(F)F)cc2)c(C)c1[C@@H]1C=C[C@@H](NC(=O)C2CCCCC2)C1,?,?,i,?
COc1ccc(Nc2ccnc(N3CCCC(C(=O)NCc4cccs4)C3)n2)cc1 (stereo not drawn),·,35µM*,·,35µM*
CN(C)c1ccc(-c2ccnc(N[C@H]3CO[C@H]4[C@@H]3OC[C@H]4OC(=O)Nc3cccc(C#N)c3)n2)cc1,?,?,i,14µM*
C=CCc1ccccc1OCCN(C)Cc1cc2ccc(F)cc2[nH]c1=O,?,35µM*,i,45µM*
O=C(NCCN1CCCCC1)c1ccc(-c2ccc(N3CCCCC3)nc2)cc1,-3%,20µM*,?,?
CCOC(=O)c1ccccc1NC(=O)CN1C(=O)NC(c2ccc(Cl)cc2)C2=C1COC2=O (stereo not drawn),-12%,40µM*,i,?
Cc1nc(CN2CC3(CCN(C)C3)c3cc(C(=O)NCCc4ccccc4)ccc32)cs1 (stereo not drawn),0%,?,i,79µM*
O=c1n(-c2cccc(Cl)c2)nc2n1CCN([S+](=O)([O-])c1cccs1)C2,·,-13%,·,-14%
COCc1ncc(C)n1CC1CCCN(Cc2cccnc2)C1 (stereo not drawn),·,1%,·,2%
O=C(NCCN1CCOCC1)c1ccc(-c2ccc(N3CCSCC3)nc2)cc1,-14%,-7%,?,?
